This is a sample that favours compounds with a hit; in the whole collection about 4.1% have one here.
MPTP inh = inhibitors of mitochondrial permeability transition pore | isolated mouse mitochondria, Ca2+ swelling absorbance, 30 min | inhibition, % at 10 µM | 360,000 compounds, 1.4% hits | AID 602449;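 active = inhibition of 50% or more, scaled per plate between neutral and stimulator controls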;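 also: 0% = DMSO wells given calcium and 100% = 1 mM EGTA wells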
FAS-TE inh = inhibitors of human fatty acid synthase thioesterase domain | recombinant FAS-TE, OMFH fluorogenic substrate, fluorescence endpoint | inhibition, % at 15 µM | 360,000 compounds, 0.67% hits;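 active = compounds whose normalised, plate-corrected inhibition of enzyme fluorescence in the single-dose primary screen is 50% or more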;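 also: 0% = DMSO with enzyme and 100% = substrate without enzyme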
beta cell repl = MIN6 beta-cell proliferation induction | AID 2380 | proliferation, % at 10 µM | MIN6 cells proliferation, ATPlite luminescence, 48 h; cells starved in 0.2% serum; 100% = growth in 10% serum | 330,000 compounds, 0.29% hits;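 active = compounds whose signal lies at least 3.5 SD above the mean of all wells on their plate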;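 also: 0% = DMSO-treated cells in low-serum medium and 100% = 10% serum control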
pCIP destab = lowers stability of the mouse p/CIP coactivator protein; F442A p/CIP-EGFP cells, EGFP fluorescence, 16 h; decrease of EGFP signal, % at 10 µM; 290,000 compounds, 0.01% hits; AID 1984;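 active = EGFP signal decrease of at least 30% at 10 µM or well 3 SD below plate mean, unless failing retest; inactive = the rest, including hits failing retest or dose response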
GRIN3A LBD mod = NR3A (human) ligand-binding domain modulation. NR3A LBD differential scanning fluorimetry, Tm shift; 0% = protein alone, 100% = glycine-bound protein. Tm shift relative to glycine control, % at 25 µM. 340,000 compounds, 2.5% hits;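 active = melting temperature shift of at least 10% of the positive control shift, at one fixed dose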
Active calls of the source: *; x = no result given.

SMILES | MPTP inh | FAS-TE inh | beta cell repl | pCIP destab | GRIN3A LBD mod
C=CCNC(=O)CSc1n[nH]c(-c2cc(Cl)ccc2OC)n1 | -0.9 | -0.4 | -0.5 | -2.8 | -2.0
COc1ccc(S(=O)(=O)N(C)CC(=O)NCCC2=CCCCC2)cc1OC | -0.4 | -2.1 | 2.6 | -13.6 | 12.7*
O=C(O)/C(CC(=O)c1ccc(Cl)cc1)=N/Nc1ccc([N+](=O)[O-])cc1[N+](=O)[O-] | 3.2 | 42.7 | -0.2 | -6.4 | 21.1*
CCOc1ccc(N/C=C/C(=O)c2ccc(OC)cc2)c([N+](=O)[O-])c1 | 10.4 | -19.8 | -2.9 | -12.8 | 19.8*
COc1ccc(NC(=O)c2ccc(C)cc2)cc1 | -0.2 | -4.0 | -3.9 | -10.3 | 42.0*
CC(=O)Nc1ccc2nc(-c3ccc(Br)o3)[nH]c2c1 | -0.8 | -1.4 | -2.7 | -2.9 | 8.0
CC(C)CCN1C(=O)c2ccc(C(=O)Nc3cc(C(=O)O)cc(C(=O)O)c3)cc2C1=O | -0.5 | 13.3 | -0.2 | -20.1 | 2.2
Cc1csc(N(C(=O)c2cccc(S(=O)(=O)N(C)C)c2)c2ccccc2)n1 | 0.3 | 10.3 | -1.0 | -0.7 | 12.2*
O=c1c2c3c(sc2n2cnnc2n1-c1ccccc1)N(Cc1ccccc1)CCC3 | x | x | 2.0 | -4.5 | -1.6
Cc1ccc(S(=O)(=O)N2CCCCC2)cc1NC(=O)COC(=O)C1CC2C=CC1C2 (stereo unspecified) | 1.9 | 3.4 | -1.2 | -9.0 | 10.3*
O=S1(=O)c2c(Oc3cccc4ccccc34)cccc2OC(COCc2ccccc2)CN1C1CCCC1 (stereo unspecified) | -1.8 | 26.3 | x | x | 18.1*
C[C@H]1CN([C@@H](C)CO)C(=O)CCCn2cc(nn2)CO[C@@H]1CN(C)C(=O)Nc1ccc(C(F)(F)F)cc1 | 0.1 | -6.3 | x | x | x
Cc1cc(C)cc(NC(=O)Cn2nnc(C(=O)NCc3ccc(F)cc3)c2N)c1 | 2.1 | -12.9 | -1.9 | 6.8 | 33.7*
Cc1cc(N2CCN(C(=O)c3[nH]c(C(F)(F)F)nc3-c3ccccc3)CC2)c2ccccc2n1 | 0.1 | -3.7 | x | x | x
CC(C)Oc1cccc(C(=O)NC(=S)Nc2cccc(C(F)(F)F)c2)c1 | 2.5 | 22.5 | -3.5 | 6.6 | -3.9
Cc1ccc(/C=N/NC(=O)c2ccc(NC(=O)c3ccc(Cl)cc3)cc2)o1 | 0.5 | -4.7 | -2.5 | 8.7 | 7.4
COc1cccc(-n2nc(C(=O)NCC3CCCO3)c3ccccc3c2=O)c1 (stereo unspecified) | -1.0 | -6.9 | 5.0 | 2.7 | 0.1
CCOC(=O)C1=CCN(S(=O)(=O)c2ccc(Br)cc2)C1c1ccccc1 (stereo unspecified) | 1.2 | 38.8 | x | x | x
COc1ccc(C(=O)N/N=C/c2ccc(SC)cc2)cc1 | -0.6 | -2.7 | 0.0 | -10.1 | 10.2*
Cc1c(C#N)c(NC(=O)c2cccc(Cl)c2)n(Cc2ccccc2)c1C | -0.6 | 19.3 | -0.7 | 2.4 | -1.3
CCc1ccc(CN(C)CC(=O)Nc2ccccc2[N+](=O)[O-])cc1 | -2.2 | 23.9 | 0.0 | 2.1 | 19.1*
O=C(/C=C/c1ccc2c(c1)OCO2)c1ccc(O)cc1O | 2.7 | 5.7 | x | x | 31.8*
Cc1ccc2cc(CN(c3ccccc3C)S(=O)(=O)c3ccccc3)c(=O)[nH]c2c1 | -0.2 | 6.9 | -2.9 | -15.3 | 0.0
O=C(NCCc1ccc(F)cc1)C1CCC(=O)N(CC2CCCCC2)C1 (stereo unspecified) | -0.4 | -1.3 | x | x | x
COc1ccc(CNCCS(=O)(=O)NN2CCOCC2)cc1 | 0.1 | -12.0 | x | x | 16.8*
SMILES | MPTP inh | FAS-TE inh | beta cell repl | pCIP destab | GRIN3A LBD mod
CN1OC[C@@H]2CN3C(=O)N(c4ccccc4)c4ccccc4[C@@H]3C[C@@H]21 | 0.5 | -4.3 | x | x | x
O=C1C(Cl)=C(N2CCCCC2)C(=O)C(Cl)=C1c1cnc(N2CCCCC2)s1 | 7.1 | 78.4* | -6.2 | 0.0 | -52.2
CCNC(=O)C1(C)CCCCN1Cc1ccc(C#N)cc1 (stereo unspecified) | 0.7 | -10.8 | x | x | x
COc1cccc2cc(C(=O)CC3(O)C(=O)N(Cc4ccccc4)c4ccccc43)c(=O)oc12 (stereo unspecified) | 4.8 | -8.9 | -5.9 | 2.4 | 15.2*
CCc1ccccc1NC(=O)N1CCCc2ccccc21 | -0.4 | -3.4 | -5.3 | 6.4 | 0.4
COc1cccc(OC)c1C(=O)NCCNc1nc2cc(C)cc(C)c2cc1C#N | 0.5 | x | x | x | x
O=[N+]([O-])c1cccc(/C=C/c2nc3ccc([N+](=O)[O-])cc3[nH]2)c1 | 5.8 | 19.2 | 2.1 | 0.9 | 16.0*
COc1cc2c(c(O)c1OC)C1Cc3ccc(OC)c(OC)c3CN1CC2 (stereo unspecified) | -0.9 | 0.6 | x | x | x
C=CCc1cccc(/C=N/NC(=O)c2ccc3nc[nH]c3c2)c1O | -1.3 | 13.2 | -6.7 | -13.4 | 10.7*
COc1cccc(CNC(=O)[C@@H]2CCCN2C(=O)[C@H]2CCCCN2C(=O)c2ccccc2)c1 | 0.9 | -14.4 | x | x | x
